High-throughput results (PubChem BioAssay)
NS1 inh: influenza NS1 inhibition; Potency, µM (titrated, usually from 46.1 µM), for inactives: top-dose activity, positive = more growth; 270,000 tested, 0.4% active; AID 2326; calls by dose curve; note: potency is the fitted concentration of half-maximal effect; actives are rising curves; nearly all actives have a fitted effect of over 50% in size
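Growth recovery, yeast-based: influenza A NS1 expressed in S. cerevisiae causes slow growth, and suppressors are detected by OD600. The parent strain without NS1 is used as positive control.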
Pf growth 96h: P. falciparum growth inhibition at 96 hour, primary screen for plastid delayed-death inhibitors. 320,000 tested, 6.9% active. Potency, µM (doses to about 28.7 µM), for inactives: at the top dose activity change, negative = inhibition, hits mostly inhibitors. P. falciparum luciferase reporter growth, 96 h; note: potency is the fitted concentration of half-maximal effect; % is set by controls: 0 for no effect and ±100 for the full control effect
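Plates of compound plus infected erythrocytes (2% hematocrit, 0.05% parasitemia final) incubate 96 hours, 37 C, 5% CO2. Detection reagent added; reduced luminescence from the parasites' luciferase reporter flags inhibition.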
Cycloheximide cs: counter-screen hit for Shiga toxin inhibitors, cycloheximide; max response, %; 300,000 tested, 12% active; cell reporter, cycloheximide protein synthesis inhibition counterscreen; in the data active = max response mostly above about 13%, no sharp cut-off; inactive = mostly below about 14%; note: read at 38.3 µM for the half of the compounds with a filed dose; 0% is about no effect
Shiga toxin inh: blocks Shiga toxin action in Vero cells. AID 2315. 290,000 tested, 9.2% active. Vero cells, Shiga toxin protein synthesis inhibition reporter. inhibition, % at 38.7 µM; in the data active = inhibition mostly above about 28%, no sharp cut-off; inactive = mostly below about 43%; note: 0% is about no effect
Pf growth 48h: P. falciparum growth inhibition at 48 hours (one generation). P. falciparum luciferase growth in erythrocytes, 48 h. Potency, µM (series often up to 28.7 µM), for inactives: at the highest dose activity change, negative = inhibition, hits mostly inhibitors. 310,000 tested, 5.9% active. AID 504832; note: potency is the fitted concentration of half-maximal effect; % is set by controls: 0 for no effect and ±100 for the full control effect
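First compound was added to culture medium, then infected red cells at 0.1% parasitemia and 2% hematocrit (final). After incubation at 37 C under 5% CO2, luciferase detection reagent was dispensed and light output recorded.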
* = called active by the depositor; ? = inconclusive; / = no result shown. Sampled rows, rich in hits. Any-hit rate of the full collection: about 21%. Unless noted, calls come from the whole dose curve; as a rule, active = well fitted inhibition curve with a large enough effect; inconclusive = small, poorly fitted or top-dose-only effect, or another doubt; inactive = no such curve, though single readings can be large or run the other way.

SMILES	NS1 inh	Pf growth 96h	Cycloheximide cs	Shiga toxin inh	Pf growth 48h
O=C(CCCC1=NS(=O)(=O)c2ccccc2N1)N1CCN(c2ccc([N+](=O)[O-])cc2)CC1	2%	?	10	-11	8.3µM*
COc1ccc(NC(=S)c2ccncc2)cc1	7%	10µM*	-2	8	14%
CCOC(=O)c1c(C)[nH]c(C(=O)OCC(=O)Nc2cc(C)ccc2OC)c1C	-1%	5.9µM*	-4	-15	-2%
O=C(NCc1ccccc1)c1ccc(-c2ccccc2F)o1	-43%	-2%	52*	41*	62%
Cc1ccc(S(=O)(=O)NCc2cccnc2)cc1C(=O)N1CCCC1	8%	?	-3	41	27%
O=C1C=C(Nc2ccc(O)cc2)C(=O)c2ccccc21	-34%	-104%	44*	68*	98%
O=C(NC(=S)NNC(=O)c1ccccc1F)c1cccnc1	-8%	33%	20*	55*	-19%
O=[N+]([O-])c1ccc(-c2c(-c3ccccc3)ncc3cc(F)ccc23)cc1	/	5.2µM*	/	/	2.6µM*
O=C(Cn1cc(SCc2ccc(F)cc2)c2ccccc21)N1CCOCC1	-6%	-22%	36*	16*	-8%
CC1(C)CC(=O)c2cc(C(=O)N3CCCCC3)c(=O)n(-c3ccc(Cl)cc3)c2C1	-6%	/	/	/	/
N=c1n(CCCOc2ccc(Br)cc2)c2ccccc2n1CC(N)=O	0%	9.3µM*	-3	-7	13µM*
COc1cccc(OCC(Cn2c(C)nc3ccccc32)OC(C)=O)c1 (centres undefined)	7%	-22%	-4	16	-8%
Cc1cccc(Cn2c(N(C)Cc3ccccc3)nc3c2c(=O)[nH]c(=O)n3C)c1	-83%	13µM*	-4	-3	12µM*
COc1cccc(-c2cc(C(=O)Nc3cnn(Cc4ccc(F)cc4)c3)no2)c1	-4%	2.1µM*	10	10	5%
Cc1cc(C(C)(C)C)cc(C)c1C(=O)O	0%	30%	1	-3	24%
O=C1COc2ccc3ccccc3c21	1%	19%	16*	40	31%
CC(c1ccccc1)c1nnc(NC(=O)Nc2ccccc2F)s1 (centres undefined)	1%	7%	45*	72*	-12%
Cc1sc2ncn(CC(=O)N3CCN(c4ccccc4)CC3)c(=O)c2c1S(=O)(=O)N1CCOCC1	6%	?	-5	-23	-2%
Cc1cc(C)cc(C(=O)Nc2ccc3[nH]c(=O)[nH]c3c2)c1	/	64%	-5	3	-2%
O=C(Nc1ccc2ccccc2c1)NC1CCS(=O)(=O)C1 (centres undefined)	2%	5%	14*	88	50%
CN1CCC(=O)N(C(CSc2ccc(Br)cc2)c2ccccc2)CC1 (centres undefined)	/	/	33*	83*	/
CC(C)c1ccc(-n2c(-c3ccccc3)c[n+]3c2CCc2ccccc2-3)cc1	/	0.83µM*	-1	-4	1µM*
Cc1cccc(Cl)c1NC(=S)NCCc1ccccn1	1%	5%	-1	-6	-14%
c1cnc2c(c1)ccc1ncccc12	-6%	13%	1	-13	9%
CCCC(=O)Nc1ncnc2c1ncn2C1OC2COP(=O)(O)OC2C1OC(=O)CCC (centres undefined)	/	-20%	/	/	-15%
SMILES	NS1 inh	Pf growth 96h	Cycloheximide cs	Shiga toxin inh	Pf growth 48h
O=C(COc1ccc(-c2ccccc2)cc1)NNC(=O)Nc1ccccc1	/	?	/	/	-5%
NC(=O)CC[C@H](NC(=O)OCc1ccccc1)C(=O)OCc1ccc(Cl)cc1	13%	-2%	0	-3	1%
CCC(=O)N(CCC(c1ccco1)c1ccccc1OC)Cc1cccs1 (centres undefined)	16%	10µM*	-9	-18	/
COC(=O)c1sccc1-c1ccc(C(N)=O)o1	-6%	5%	-3	10	-4%
CCOC(=O)N1CCC(NC(=O)Cc2ccccc2)CC1	1%	-21%	-2	3	25%
C=CCNC(=S)Nc1ccc(N(C)C)cc1	7%	?	29*	24	-11%
COC(=O)c1ccc(OCC(=O)N2CCCc3ccccc32)cc1	-14%	?	0	-3	-11%
CCN1C(=O)/C(=C/N2CC(C)CC(C)C2)SC1=S (centres undefined)	6%	-5%	6	-6	58%
Oc1ccc(/C(Cc2ccc3ccccc3n2)=N\Nc2ccccc2)c(O)c1	/	?	34*	69*	?
Oc1ccc(Cc2nccc3cc(O)c(O)cc23)cc1O	-5%	/	/	/	/
CC(=O)c1cccc(NC(=O)N2CCC(NC(=O)C3CCCCC3)CC2)c1	22%	?	-2	23	-12%
